Test results: PubChem BioAssay AID2783 (National Center for Advancing Translational Sciences (NCATS), 2010)
Inconclusive results are not listed. The source made the active and inactive calls. Calls come from the whole dose curve; as a rule, active = well fitted inhibition curve with a large enough effect in the polarisation, with a control signal flat (not every such curve was filed as active); inconclusive = small, poorly fitted or top-dose-only effect, or effect the other way, or a change in a side signal; inactive = no such curve, though single readings can be large or run the other way; the % refers to the polarisation.

Each molecule was assayed against Menin (Homo sapiens) (UniProt O00255) (assay: Confirmation of Inhibitors Targeting the Menin-MLL Interaction in MLL Related Leukemias: Competition With Fluorescein Labeled MLL-derived Peptide). Settings: Fluorescence polarization, fluorescein-MLL peptide displacement from menin; series mostly up to 100 µM; activity change, negative = inhibition: at the top concentration.
Sequence of Menin (Homo sapiens) (O00255 whole entry, looked up): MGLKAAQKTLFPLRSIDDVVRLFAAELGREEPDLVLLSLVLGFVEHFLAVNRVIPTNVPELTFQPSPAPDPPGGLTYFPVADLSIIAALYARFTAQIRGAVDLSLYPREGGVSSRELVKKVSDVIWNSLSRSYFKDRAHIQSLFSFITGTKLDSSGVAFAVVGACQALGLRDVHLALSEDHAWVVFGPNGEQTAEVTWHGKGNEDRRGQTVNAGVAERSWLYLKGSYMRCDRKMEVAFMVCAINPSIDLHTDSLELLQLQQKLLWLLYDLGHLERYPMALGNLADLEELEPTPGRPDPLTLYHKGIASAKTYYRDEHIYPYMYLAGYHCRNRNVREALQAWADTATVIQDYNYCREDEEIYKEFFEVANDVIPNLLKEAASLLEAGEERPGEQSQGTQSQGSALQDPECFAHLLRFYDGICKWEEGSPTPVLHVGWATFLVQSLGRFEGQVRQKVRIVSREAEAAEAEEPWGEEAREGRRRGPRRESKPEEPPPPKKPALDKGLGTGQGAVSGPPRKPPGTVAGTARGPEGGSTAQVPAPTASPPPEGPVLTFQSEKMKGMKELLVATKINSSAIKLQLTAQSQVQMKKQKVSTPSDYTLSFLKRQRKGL
% is set by controls: 0 for no effect and ±100 for the full control effect.

Activity change, negative = inhibition, inactive:
Cc1ccc(NC(=O)C(OC(=O)c2ccc(C=O)cc2)c2ccccc2)cc1Cl (centres undefined) -12.8%
O=C(/C=C/c1ccccc1)NC(NC(=S)Nc1cc(Cl)ccc1Cl)C(Cl)(Cl)Cl (centres undefined) -1.38% [at 288 µM]
CCCC(=O)Nc1cccc(NC(=O)c2ccc([N+](=O)[O-])cc2Cl)c1 0.163% [at 288 µM]
Cc1[nH][nH]c(=O)c1C(c1c(C)[nH][nH]c1=O)c1cn(Cc2ccccc2Cl)c2ccccc12 -9.42% [at 288 µM]
CCOC(=O)Cn1cnc2scc(-c3ccc(C)c(C)c3)c2c1=O -13.8%
COc1ccc(OC)c(C(c2c(C)[nH][nH]c2=O)c2c(C)[nH][nH]c2=O)c1 -15.1% [at 288 µM]
O=c1cc(O)c2ccccc2n1Cc1ccccc1F -15.9%
O=S(=O)(c1ccc(-c2csc(Nc3ccc(Br)cc3)n2)cc1)N1CCCC1 1.46% [at 288 µM]
CCOC(=O)N1CCN(CC(=O)N2c3ccccc3Sc3ccccc32)CC1 8.87%
Oc1ccc(Nc2ncnc3c2oc2ccccc23)cc1 -5.44% [at 288 µM]
CCC(=O)NC(=S)Nc1ccc(-c2nc3ccc(C)cc3s2)cc1 -10.6%
COc1cc2c(cc1NC(=S)NC(=O)c1c(OC)cccc1OC)oc1ccccc12 -15%
C=C(C)CNC(=S)Nc1cccc2cnccc12 -5.17%
C[C@@H]1CN(C(=O)c2nc3ccc(Cl)cn3c2CNCC[C@@H]2C[C@@H]3C=C[C@H]2C3)C[C@H](C)O1 1.86%
CN1CCN(CC(=O)Nc2ccc(S(=O)(=O)N(C)C)cc2)CC1 2.22%
O=C1C(Cl)=C(NCCN2CCOCC2)C(=O)c2ncccc21 3.66% [at 288 µM]
CCN1CCN(CC(=O)Nc2ccc(C(C)=O)cc2)CC1 -17.2%
Cc1ccc(S(=O)(=O)c2cc(OC(=O)c3ccco3)ccc2OC(=O)c2ccco2)cc1 -3.07%
CCCn1c(C2CCCN2c2nc(C)cs2)nc2cc(Cl)c(Cl)cc21 (centres undefined) 5.5%
COc1ccc(Cn2nnnc2C(c2ccccc2)N2CCN(C3CCCC3)CC2)cc1 (centres undefined) -3.94%
O=C(CSc1nnc(-c2c[nH]c3ccccc23)o1)N1c2ccccc2CCc2ccccc21 -5.34%
O=C(Nc1ccc(F)c(Cl)c1)c1cc(-c2ccco2)on1 3.78%
Cc1[nH]nc(-c2ccc(OCc3cnn(-c4ccccc4)c3)c(C)c2O)c1Oc1ccccc1 -13.3%
O=C1NC(=S)N/C1=C/c1ccc2ccccc2c1 49.6% [at 288 µM]
Cc1ccc(F)c(C2C3C=CCC(C)C3C(=O)N2Cc2ccccc2)c1 (centres undefined) 10.6%
O=C(O)/C(=C\c1ccc(F)cc1)c1ccc(-c2ccccc2)cc1 5.91%
COCCNC(=O)C(OC(=O)c1nsc(Cl)c1Cl)C(C)C (centres undefined) -6.55%
COc1cc(O)c(C(=O)c2ccccc2)cc1O 4.39% [at 288 µM]
COc1cc(OC)cc(C(=O)N/N=C/c2ccc(OC)c(COc3ccc4ccccc4c3)c2)c1 -9.2%
COc1ccc(-c2cc(=O)c3c(O)cc(O)c(-c4cc(-c5cc(=O)c6c(O)cc(OC)cc6o5)ccc4OC)c3o2)cc1 -8.17%
CCOc1cc(C(c2c(C)[nH][nH]c2=O)c2c(C)[nH][nH]c2=O)cc(Br)c1OC -2.68% [at 288 µM]
Cc1ccc(NC(=O)C(C)N2C(=O)c3ccccc3C2=O)c(C)c1 (centres undefined) 3.78%
O=C(Nc1ccc2c(c1)OCO2)c1ccccc1 -1.62%
O=C(N1CCOCC1)N1CCN(S(=O)(=O)c2ccc(Cl)cc2)CC1 -4.6%
